Experimental data as given in PubChem BioAssay AID1159580 (chemical genetic matrix, 2015).
“And” between values parts separate entries of the source, which are not always exact repeats. Equal entries are not always repeated. In all, about 5,500 compounds went through this assay and about 2,000 (36%) were called active. Inconclusive results (about 18%) are left out. No stated cut-off is given here; in the data, active means normalized growth mostly below about 0.91 (no sharp cut-off); inconclusive means no clear call, values can overlap the other calls; inactive means mostly above about 0.92. The list shows a part of the results.

Assay: chemical genetic growth profiling, strain panel (AID 1159580);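 further: tested at 20 µM; growth read once vehicle control cultures reached saturation at 30 °C; 1 = growth at the plate median or of vehicle wells; lower values mean less growth of the strain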
Settings: S. cerevisiae deletion strains, growth OD

Measured: normalized growth

CC1CCC2(OC1)OC1CC3C4CCC5C[C@@H](O)CCC5(C)C4=CCC3(C)C1[C@@H]2C (stereo partly drawn)
inactive: locus YAL021C, strain ccr4, hits give low values 1 | locus YAL026C, strain drs2, hits give low values 0.999 | locus YAL030W, strain snc1, hits give low values 1.02 | locus YBL061C, strain skt5, hits give low values 1.01 | locus YBR009C, strain hhf1, hits give low values 1.01 | locus YBR021W, strain FUR4, hits give low values 1.13 | locus YBR023C, strain chs3, hits give low values 1.01 | locus YBR171W, strain sec66, hits give low values 0.995 | locus YBR229C, strain ROT2, hits give low values 0.991 | locus YBR231C, strain swc5, hits give low values 0.997 | locus YBR279W, strain paf1, hits give low values 1 | locus YCL011C, strain gbp2, hits give low values 0.991 | locus YCL016C, strain dcc1, hits give low values 1 | locus YCL029C, strain bik1, hits give low values 0.972 | locus YCL069W, strain vba3, hits give low values 0.994 | locus YCR088W, strain abp1, hits give low values 1.01 | locus YDL005C, strain med2, hits give low values 1.02 | locus YDL035C, strain GPR1, hits give low values 1.01 | locus YDL040C, strain nat1, hits give low values 0.994 | locus YDL074C, strain BRE1, hits give low values 1.01 | locus YDL101C, strain DUN1, hits give low values 0.985 | locus YDL185W, strain tfp1, hits give low values 0.948 | locus YDL192W, strain arf1, hits give low values 0.985 | locus YDR001C, strain nth1, hits give low values 0.997 | locus YDR069C, strain doa4, hits give low values 1.01 | locus YDR101C, strain arx1, hits give low values 1.01 | locus YDR137W, strain rgp1, hits give low values 1.04 | locus YDR159W, strain sac3, hits give low values 1.01 | locus YDR162C, strain NBP2, hits give low values 1.01 | locus YDR195W, strain ref2 0.931 | locus YDR297W, strain sur2, hits give low values 0.998 | locus YDR318W, strain mcm21, hits give low values 0.979 | locus YDR334W, strain swr1, hits give low values 1.01 | locus YDR335W, strain msn5, hits give low values 1 | locus YDR388W, hits give low values 0.966 | locus YDR392W, strain spt3, hits give low values 0.994 | locus YDR502C, strain sam2, hits give low values 0.974 | locus YEL003W, strain gim4, hits give low values 1 | locus YEL037C, strain rad23, hits give low values 1 | locus YEL061C, strain CIN8 (second series), hits give low values 0.993 | locus YEL061C, strain CIN8, hits give low values 0.996 | locus YER015W, strain faa2, hits give low values 1 | locus YER016W, strain bim1, hits give low values 1 | locus YER110C, hits give low values 0.959 | locus YER111C, strain swi4, hits give low values 0.994 | locus YER155C, strain BEM2 (second series), hits give low values 0.994 | locus YER155C, strain BEM2, hits give low values 1.01 | locus YER167W, strain BCK2, hits give low values 1.01 | locus YFR010W, strain ubp6, hits give low values 1 | locus YGL078C, strain dbp3, hits give low values 0.948 | locus YGL086W, strain mad1, hits give low values 0.998 | locus YGL167C, strain pmr1, hits give low values 1.01 | locus YGL173C, strain kem1, hits give low values 1.01 | locus YGL227W, strain vid30, hits give low values 0.986 | locus YGL240W, strain doc1, hits give low values 1.01 | locus YGL248W, strain PDE1, hits give low values 0.999 | locus YGL253W, strain hxk2, hits give low values 0.99 | locus YGR135W, strain pre9, hits give low values 0.958 | locus YGR252W, strain gcn5, hits give low values 1.01 | locus YHR013C, strain ard1, hits give low values 0.998 | locus YHR027C, strain rpn1, hits give low values 0.989 | locus YHR030C, strain SLT2, hits give low values 0.972 and 1.02 | locus YHR079C, strain IRE1 (second series), hits give low values 0.983 | locus YHR079C, strain IRE1, hits give low values 1.01 | locus YHR094C, strain hxt1, hits give low values 0.973 | locus YHR129C, strain ARP1, hits give low values 0.998 | locus YHR142W, strain chs7, hits give low values 0.995 | locus YHR200W, strain rpn10, hits give low values 0.986 | locus YIL066C, strain RNR3, hits give low values 1 | locus YIL073C, strain SPO22, hits give low values 0.937 | locus YIL125W, strain kgd1, hits give low values 0.982 | locus YIR030C, strain dcg1, hits give low values 0.991 | locus YJL092W, strain hpr5, hits give low values 0.993 | locus YJL095W, strain BCK1 (second series), hits give low values 1.02 | locus YJL095W, strain BCK1, hits give low values 0.982 and 1.02 | locus YJL115W, strain asf1, hits give low values 0.986 | locus YJL129C, strain trk1, hits give low values 1.01 | locus YJL134W, strain LCB3, hits give low values 0.987 | locus YJL154C, strain vps35, hits give low values 1 | locus YJL164C, strain tpk1, hits give low values 1.01 | locus YJL166W, strain qcr8, hits give low values 1 | locus YJL168C, strain set2, hits give low values 0.984 | locus YJL187C, strain SWE1 (second series), hits give low values 0.986 | locus YJL187C, strain SWE1, hits give low values 1.01 | locus YJR043C, strain POL32, hits give low values 1.02 | locus YJR066W, strain TOR1, hits give low values 0.945 | locus YKL009W, strain mrt4, hits give low values 0.988 | locus YKL068W, hits give low values 0.97 | locus YKL085W, strain MDH1 (second series), hits give low values 0.978 | locus YKL085W, strain MDH1, hits give low values 0.978 | locus YKL160W, strain elf1, hits give low values 0.992 | locus YKL190W, strain CNB1, hits give low values 0.992 | locus YKR001C, strain vps1, hits give low values 0.983 | locus YKR026C, strain gcn3, hits give low values 1 | locus YKR091W, strain srl3, hits give low values 1.01 | locus YLL001W, strain dnm1, hits give low values 1.01 | locus YLL026W, hits give low values 0.992 | locus YLL041C, strain sdh2, hits give low values 0.992 | locus YLR027C, strain aat2, hits give low values 0.985 | locus YLR039C, strain RIC1, hits give low values 1.01 | locus YLR058C, strain SHM2, hits give low values 0.973 | locus YLR102C, strain apc9, hits give low values 0.974 | locus YLR113W, strain HOG1, hits give low values 0.992 | locus YLR221C, strain rsa3, hits give low values 1 | locus YLR258W, strain gsy2, hits give low values 0.994 | locus YLR262C, strain YPT6 (second series), hits give low values 1.1 | locus YLR262C, strain YPT6, hits give low values 1.04 | locus YLR268W, strain sec22, hits give low values 0.999 | locus YLR320W, strain mms22, hits give low values 1 | locus YLR330W, strain CHS5, hits give low values 0.993 | locus YLR342W, strain FKS1 (second series), hits give low values 1.05 | locus YLR342W, strain FKS1, hits give low values 1.05 | locus YLR357W, strain rsc2, hits give low values 1 | locus YLR370C, strain arc18, hits give low values 1.02 | locus YLR371W, strain rom2, hits give low values 0.978 | locus YLR384C, strain iki3, hits give low values 1.01 | locus YLR418C, strain cdc73, hits give low values 0.977 | locus YML016C, strain PPZ1, hits give low values 1.01 | locus YML032C, strain rad52, hits give low values 0.964 | locus YML120C, strain ndi1, hits give low values 0.99 | locus YML124C, strain tub3, hits give low values 0.98 | locus YMR058W, strain fet3, hits give low values 0.983 | locus YMR078C, strain ctf18, hits give low values 0.98 | locus YMR125W, strain sto1, hits give low values 0.995 | locus YMR129W, hits give low values 0.997 | locus YMR205C, strain PFK2, hits give low values 0.997 | locus YMR223W, strain ubp8, hits give low values 0.994 | locus YMR231W, strain pep5, hits give low values 0.998 | locus YMR263W, strain SAP30, hits give low values 0.982 | locus YMR307W, strain GAS1, hits give low values 1.27 | locus YNL067W, strain RPL9B, hits give low values 0.974 | locus YNL071W, strain lat1, hits give low values 1.02 | locus YNL183C, strain NPR1, hits give low values 0.963 | locus YNL209W, strain ssb2, hits give low values 1 | locus YNL233W, strain BNI4, hits give low values 0.99 | locus YNL248C, strain rpa49, hits give low values 1.01 | locus YNL250W, strain rad50, hits give low values 0.959 | locus YNL271C, strain bni1, hits give low values 0.983 | locus YNL298W, strain CLA4, hits give low values 0.98 | locus YNL307C, strain MCK1, hits give low values 0.982 | locus YNL322C, strain KRE1 (second series), hits give low values 0.986 | locus YNL322C, strain KRE1, hits give low values 1 | locus YNR049C, strain mso1, hits give low values 1.01 | locus YNR052C, strain pop2, hits give low values 0.981 | locus YOL012C, strain htz1 0.809 | locus YOL147C, strain pex11, hits give low values 0.98 | locus YOR001W, strain rrp6, hits give low values 1.01 | locus YOR061W, strain CKA2, hits give low values 1 | locus YOR069W, strain VPS5, hits give low values 0.981 | locus YOR070C, strain gyp1, hits give low values 1.01 | locus YOR080W, strain dia2, hits give low values 1.01 | locus YOR083W, strain WHI5, hits give low values 1 | locus YOR106W, strain vam3, hits give low values 1.02 | locus YOR136W, strain idh2, hits give low values 0.983 | locus YOR144C, strain elg1, hits give low values 0.979 | locus YOR184W, strain ser1, hits give low values 0.996 | locus YOR231W, strain MKK1, hits give low values 1 | locus YOR265W, strain rbl2, hits give low values 0.999 | locus YOR270C, strain vph1, hits give low values 1.04 | locus YOR290C, strain snf2, hits give low values 1 | locus YOR316C, strain cot1, hits give low values 0.959 | locus YPL051W, strain arl3, hits give low values 0.997 | locus YPL055C, strain LGE1, hits give low values 1.02 | locus YPL078C, strain atp4, hits give low values 0.991 | locus YPL106C, strain sse1, hits give low values 0.995 | locus YPL240C, strain hsp82, hits give low values 1.01 | locus YPL241C, strain CIN2, hits give low values 0.989 | locus YPL256C, strain CLN2, hits give low values 0.983 | locus YPR119W, strain clb2, hits give low values 0.985 | locus YPR141C, strain kar3, hits give low values 0.962 | locus YPR163C, strain tif3, hits give low values 0.954 | locus YPR167C, strain met16, hits give low values 0.989 | strain wtn01, hits give low values 0.986
